Bioassay records (PubChem BioAssay)
IL1B secr inh = inhibitors of inflammasome signaling (IL-1 beta secretion); THP-1 LPS/ATP IL-1B secretion, AlphaLISA, 16 h; active compounds read low; activity change, % at 57.5 µM; hit rate 4.7% among 360,000; AID 743279; in the data active = activity change below about -50%; inconclusive = mostly about -30% to -49%
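THP-1 cells pretreated 1 hr with compounds (up to 57.5 uM final), then stimulated with LPS (250 ng/mL final) plus ATP (1.25 mM final); secreted IL-1B measured by AlphaLISA after 16 hr, decreased signal indicating inhibition.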
TDP1 cell noCPT = qHTS for Inhibitors of human tyrosyl-DNA phosphodiesterase 1 (TDP1): qHTS in cells in absence of CPT | AID 686978, 2013 | hit rate 15% among 420,000 | DT40 Tdp1-/- hTDP1 cells, no CPT, ATP luminescence, 48 h | Potency, µM (highest dose often 46.2 µM), hits mostly inhibitors; note: nearly all actives have a fitted effect of over 55% in size
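Luminescent ATP content (CellTiter-Glo) served as the growth readout. Knockout chicken DT40 cells expressing human TDP1 were exposed to compounds without camptothecin for a minimum 48 hr at 37 °C.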
TDP1 block = inhibitors of human tyrosyl-DNA phosphodiesterase TDP1. Q9NUW8. recombinant TDP1, AlphaScreen DNA substrate cleavage. Potency, µM (highest dose often 130 µM), actives largely listed as inhibitors. hit rate 0.28% among 350,000. AID 485290; note: nearly all actives have a fitted effect of over 40% in size
Target sequence (Q9NUW8 whole entry, looked up): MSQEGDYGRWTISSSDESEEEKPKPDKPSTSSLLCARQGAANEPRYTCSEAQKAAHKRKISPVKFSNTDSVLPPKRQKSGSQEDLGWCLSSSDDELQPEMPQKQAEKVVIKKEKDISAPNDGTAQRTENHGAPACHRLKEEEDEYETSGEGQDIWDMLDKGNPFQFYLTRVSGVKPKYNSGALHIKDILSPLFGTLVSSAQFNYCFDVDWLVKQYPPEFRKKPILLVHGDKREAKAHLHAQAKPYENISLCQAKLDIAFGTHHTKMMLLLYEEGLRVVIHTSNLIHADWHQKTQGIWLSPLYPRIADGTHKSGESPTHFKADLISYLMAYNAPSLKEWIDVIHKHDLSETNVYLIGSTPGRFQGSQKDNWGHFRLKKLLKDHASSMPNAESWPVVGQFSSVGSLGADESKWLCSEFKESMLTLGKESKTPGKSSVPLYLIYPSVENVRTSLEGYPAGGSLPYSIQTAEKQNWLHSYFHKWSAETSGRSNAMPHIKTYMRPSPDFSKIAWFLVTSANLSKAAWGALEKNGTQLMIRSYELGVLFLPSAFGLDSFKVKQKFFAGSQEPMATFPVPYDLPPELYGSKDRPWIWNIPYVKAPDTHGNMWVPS
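Steps: enzyme plus compound, 15 min RT; add biotin/phosphotyrosine-FITC oligonucleotide (15 nM final), react 5 min; add donor/acceptor beads (10 ug/ml final), 10 min; read AlphaScreen. Tdp1 at 1 nM final.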
TGFb inhibitor = inhibitors of TGF-b signaling. HepG2 CAGA-GFP TGF-b/SMAD3 reporter, GFP fluorescence, 18 h; TGF-beta stimulated, 500 pg/mL final. Potency, µM (series often up to 46.1 µM), actives largely listed as inhibitors. hit rate 1.2% among 410,000. AID 588855; note: nearly all actives have a fitted effect of over 65% in size
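Inhibition was scored as loss of TGF-beta-induced (500 pg/mL final, 18 hours, 37 degrees C) GFP in HEPG2 cells carrying a CAGA-GFP reporter, in DMEM with 1% FBS. Well GFP was summed per cell; Activity was normalised to unstimulated and stimulated DMSO wells, then concentration-response fitting.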
HepG2 tox = kills HepG2 cells in TGF-b inhibitor counter-screen | HepG2 CAGA-GFP viability, ATP luminescence, 18 h | Potency, µM (top dose mostly 46.1 µM), actives largely listed as cytotoxic | hit rate 0.76% among 410,000
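CellTiter-Glo luminescence gave cytotoxicity after 18 hours at 37 degrees C. The cells were HepG2 CAGA-GFP in 1% FBS DMEM, stimulated with 500 pg/mL TGF-beta after compound addition. %Activity was normalised to no-cell wells (complete cell-killing) and DMSO (no toxicity), and curves were fitted and classified.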
TDP1 cell CPT = DT40-hTDP1 cell growth loss with CPT | hit rate 12% among 420,000 | Potency, µM (highest dose often 46.2 µM), usual class: inhibitors | AID 686979 | chicken DT40 Tdp1-/-;hTDP1 cells + 20 nM CPT, ATP luminescence, 48 h; note: nearly all actives have a fitted effect of over 55% in size
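Cell growth measured by CellTiter-Glo luminescence after a minimum 48 h, 37 C compound exposure with 20 nM CPT in Tdp1-knockout DT40 cells stably expressing hTDP1, seeded 400/well; qHTS titration format.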
Numbers stand for hits; . = inactive; ? = inconclusive; / = not tested or not shown; [ ] = remark or other dose. The list is not random: actives were taken first. Their share in the collection is about 19%. Unless noted, calls come from the whole dose curve; as a rule, active = well fitted curve in the direction sought with a large enough effect; inconclusive = small, poorly fitted or top-dose-only effect, or another doubt; inactive = no such curve, though single readings can be large; an effect the other way counts as inactive or inconclusive.

SMILES	IL1B secr inh	TDP1 cell noCPT	TDP1 block	TGFb inhibitor	HepG2 tox	TDP1 cell CPT
COc1ccc(C(=O)N(O)c2ccccc2)cc1	/	.[9.04 µM]	.	/	/	.[9.04 µM]
N/C(=N\OS(=O)(=O)c1ccc(Cl)cc1)c1ccccn1	.	16.4µM	.	.	.	?
Cc1ccc([S+](=O)([O-])N(c2ccccc2)[S+](=O)([O-])C(F)(F)F)cc1	/	/	.	/	/	/
Fc1cc(F)cc(-c2c(-c3ccccc3)ncc3ccc(F)cc23)c1	.	7.31µM	/	?	.	13µM
COC(=O)c1ccc(C(NC(=O)OCc2ccccc2)/C(F)=C/[C@@H](C)C(=O)NCCc2c[nH]c3ccc(OC)cc23)cc1 (stereo partly drawn)	/	/	.	/	/	/
COc1cc(/C=C/C(=O)OCC(=O)Nc2ccc3c(c2)OCCO3)ccc1O	.	16.4µM	.	.	.	?
COc1cccc(C(=O)Cn2c(Br)nc3c2c(=O)n(C)c(=O)n3C)c1	.	9.2µM	.	.	.	?
C/C(CCN1CCCCc2nc(C)c(C)cc21)=N\OC[C@@H](O)[C@@H]1O[C@@H]2OC(C)(C)O[C@@H]2[C@H]1O	/	/	.[21 µM]	/	/	/
O=C(O)c1ccc(C(=O)Nc2cccc3cccnc23)cc1	/	/	.	.	.	/
COC(=O)C1=C(C)N(CC2CC2)C(=NCc2cc(OC)c(OC)c(OC)c2)N[C@H]1c1ccccc1	.	23.1µM	/	.	.	?
COc1ccc(N2CCN(C(=O)CCNC(=O)c3ccc(C(C)(C)C)cc3)CC2)cc1	.	?	.	.	.	18.4µM
CC(C)C(=O)NC(c1ccc(Cl)cc1Cl)c1ccc2cccnc2c1O (stereo not drawn)	.	5.17µM	/	?	.	6.51µM
CCc1ccc2[nH]c(=O)c(CN(Cc3ccco3)C(=S)NCC3CCCO3)cc2c1 (stereo not drawn)	-115	?	.	?	.	?
CCOc1cc(/C=C2\CCCC(C(=O)C(F)(F)F)=C2O)ccc1O	?	23.1µM	.	.	.	23.1µM
Cc1ccccc1OCC(O)COc1ccccc1C	.	20.6µM	/	.	.	?
CCc1ccc(/C=N/NC(=O)c2cc(-c3ccncc3)nc3ccccc23)s1	.	3.26µM	.	?	.	4.61µM
CCOC(=O)NC1=NCC(C)(C)S1	.	.	/	.	.	.
CCc1ccc(-c2csc(NC(=O)C3CC(=O)N(c4ccc5c(c4)OCCO5)C3)n2)cc1 (stereo not drawn)	.	16.4µM	.	?	.	16.4µM
CC(=O)Nc1ccc(S(=O)(=O)Nc2cccc(-c3csc(C)n3)c2)cc1	.	?	.	.	.	21µM
CC(C)c1ccc(NC(=O)CN2C(=O)COc3ccc(S(=O)(=O)N4CCCCC4)cc32)cc1	/	23µM	.	.	.	?
O=C1Nc2cc(C(=O)NCCCN3CCCC3)ccc2S/C1=C\c1ccccc1	.	18µM	.	?	16µM	?
CC(C)C[C@H]1COC(c2ccc(Br)cc2)=N1	/	/	.	/	/	/
Cc1c(C(=O)O)[nH]c2c1C(=O)CC(c1ccccc1)C2 (stereo not drawn)	.	.	.	.	.	.
CCN(CC)C(=O)[C@H]1CC(CC(=O)NCCCn2ccnc2)C(=O)N2CCc3c([nH]c4ccccc34)[C@]12C (stereo partly drawn)	.	.	.	.	.	.
Cc1ccc(C)c(NC(=O)CSc2ncnc3nc[nH]c23)c1	.	.	.	.	.	.
Cc1ccccc1C(=O)N1CCN(c2ccc(NC(=O)c3ccc4c(c3)OCO4)cc2)CC1	-131	13µM	.	.	.	13µM
c1cncc(-c2nc(NCc3cccs3)c3ccccc3n2)c1	.	?	.	.	.	?
COCCNC(=O)c1ccc2c(c1)ncn2-c1cccc(C)c1	.	?	/	.	.	16µM
COc1ccccc1N1CCN(C(=O)c2ccco2)CC1	.	.	.	.	.	.
